Measurements published in PubChem BioAssay (EPA / NIEHS).
Values joined by “and” are separate entries in the source; they are usually repeats but may differ in a detail not shown here. Identical values can stand only once. Records with an inconclusive call do not appear. A structure can be active in one record and inactive in another. Active and inactive are the calls of the source. The calls were made as follows, unless noted: active = hit-call score of the fitted dose curve at least 0.9, where 1 is the maximum; inconclusive = response in the unintended direction; inactive = score below 0.9.

What was measured:
[1] = target: rat Glutamate, AMPA Site (AMPA), Gria1 (gene 50592) (UniProt P19490); assay: NVS_LGIC_rAMPA: NovaScreen (NVS) Ligand-Gated Ion Channel Assay for rat Glutamate, AMPA Site (AMPA) (AID 2283324)
Procedure, shortened: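 Screening at 25 uM in duplicate preceded concentration series reaching 50 uM for qualifying compounds. Radioligand displacement on rat forebrain membranes, 1 h, filter-based scintillation readout; reduced binding relative to DMSO.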

[2] = target: Voltage-gated inwardly rectifying potassium channel KCNH2 (Homo sapiens) (UniProt Q12809); assay: NVS_IC_hKhERGCh: NovaScreen (NVS) Ion Channel Assay for human Potassium Channel ERG (KhERGCh) (AID 2283333)
Procedure, shortened: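 Membranes from CHO cells expressing human ERG; displacement of radioligand measured by filtration and scintillation after 0.75 h. Single-concentration duplicate screen at 25 uM, then concentration-response for actives; DMSO baseline.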

[3] = target: rat Gamma-Aminobutyric Acid Type A Receptor, Non-Selective (GABAR-NonSelective), Gabra1 (gene 29705) (UniProt P62813); assay: NVS_LGIC_rGABAR_NonSelective: NovaScreen (NVS) Ligand-Gated Ion Channel Assay for rat Gamma-Aminobutyric Acid Type A Receptor, Non-Selective (GABAR-NonSelective) (AID 2283326)
Procedure, shortened: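 Compounds were first screened in duplicate at 25 uM, with actives run as singleton concentration series (max 50 uM). Binding of a radioligand to rat whole-brain GABA-A preparation was measured by filtration and scintillation counting after 1 h, DMSO baseline.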

[4] = target: bovine Gamma-Aminobutyric Acid Type A Receptor BDZ, alpha 5 site (GABARa5), GABRA5 (gene 523515) (UniProt Q08E50); assay: NVS_LGIC_bGABARa5: NovaScreen (NVS) Ligand-Gated Ion Channel Assay for bovine Gamma-Aminobutyric Acid Type A Receptor BDZ, alpha 5 site (GABARa5) (AID 2283323)
Procedure, shortened: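 Tested first in duplicate at a single 25 uM, with hits re-run in concentration series to a 50 uM maximum. Bovine hippocampal membranes; specific radioligand displacement measured by filter scintillation counting 1 hr post-dose.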

[5] = target: rat Neonicotinoid receptor (NNR), Chrna7 (gene 25302) (UniProt Q05941); assay: NVS_LGIC_rNNR_BungSens: NovaScreen (NVS) Ligand-Gated Ion Channel Assay for rat Neonicotinoid receptor (NNR) (AID 2283315)
Procedure, shortened: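 Rat cortical membrane preparation incubated 2.5 h with tritiated or iodinated radioligand and test chemical. Bound radioactivity was filtered and counted by scintillation, and displacement was analysed against DMSO.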

[6] = target: rat Vasopressin 1 Receptor (V1), Avpr1a (gene 25107) (UniProt P30560); assay: NVS_GPCR_rV1: NovaScreen (NVS) G Protein-Coupled Receptor Assay for rat Vasopressin 1 Receptor (V1) (AID 2283316)
Procedure, shortened: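 Concentration-response up to 50 uM for chemicals passing a threshold such as 30% inhibition in an initial duplicate 25 uM screen. Displacement of radioligand from rat liver membranes measured after 1.5 h by filtration and scintillation.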

[7] = target: rat Opioid Receptor, Non-selective Binding, Oprm1 (gene 25601) (UniProt P33535); assay: NVS_GPCR_rOpiate_NonSelective: NovaScreen (NVS) G Protein-Coupled Receptor Assay for rat Opioid Receptor, Non-selective Binding (AID 2283318)
Procedure, shortened: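 Filter-based radioligand displacement using rat forebrain membrane preparations, measured 1.5 h post-dosing. Single-concentration duplicate screen at 25 uM, follow-up in concentration series; activity taken as signal loss relative to DMSO.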

[8] = NVS_IC_rCaDHPRCh_L: NovaScreen (NVS) Ion Channel Assay for rat Calcium Channel, Type L, Dihydropyridine Site (CaDHPRCh_L) (AID 2283320)
Procedure, shortened: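 Rat cortex membrane preparation; dihydropyridine-site radioligand displacement read 1 h post-dose by filtration and scintillation. Primary single-point screen 25 uM in duplicate, then concentration series to 50 uM maximum; DMSO as negative control.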

[9] = target: Sodium channel protein type 1 subunit alpha (Rattus norvegicus) (UniProt P04774); assay: NVS_IC_rNaCh_site2: NovaScreen (NVS) Ion Channel Assay for rat Sodium Channel, Site 2 (NaCh) (AID 2283322);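 also: hit means loss of radioligand binding signal relative to DMSO so AC50 marks displacement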
Procedure, shortened: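 Initial duplicate single-point testing at 25 uM, followed by concentration-response runs for actives. Binding of radioligand to rat forebrain membranes quantified after 1 h via filter-based radiodetection.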

[10] = target: human Peripheral-type Benzodiazepine Receptor (PBR), TSPO (gene 706) (UniProt P30536); assay: NVS_MP_hPBR: NovaScreen (NVS) Membrane Protein Assay for human Peripheral-type Benzodiazepine Receptor (PBR) (AID 2283331);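 also: hits reduce radioligand binding relative to DMSO baseline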
Procedure, shortened: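 Using human colon-derived membranes, this one-endpoint binding test reads radioligand loss by scintillation after 1 h. Screening started at 25 uM in duplicate, with positive and negative controls on every plate, and actives moved to dose series.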

[11] = target: rat Peripheral-type Benzodiazepine Receptor (PBR), Tspo (gene 24230) (UniProt P16257); assay: NVS_MP_rPBR: NovaScreen (NVS) Membrane Protein Assay for rat Peripheral-type Benzodiazepine Receptor (PBR) (AID 2283335)
Procedure, shortened: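 Competitive displacement of specific radioligand from rat kidney membrane PBR, read by filtration and scintillation after 1 h. Compounds first tested at 25 uM in duplicate, then in concentration series; signal loss relative to DMSO.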

[12] = target: Voltage-dependent N-type calcium channel subunit alpha-1B (Rattus norvegicus) (UniProt Q02294); assay: NVS_IC_rCaChN: NovaScreen (NVS) Ion Channel Assay for rat Calcium Channel, Type N (CaChN) (AID 2283317)
[13] = target: bovine Gamma-Aminobutyric Acid Type A Receptor BDZ, alpha 1 site (GABARa1), GABRA1 (gene 780973) (UniProt P08219); assay: NVS_LGIC_bGABARa1: NovaScreen (NVS) Ligand-Gated Ion Channel Assay for bovine Gamma-Aminobutyric Acid Type A Receptor BDZ, alpha 1 site (GABARa1) (AID 2283321)
Procedure, shortened: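 Bovine cortex membrane preparation, benzodiazepine site on GABA-A alpha1; specific radioligand displacement read after 0.75 h by filtration and scintillation. Screen at 25 uM, then singleton titrations up to 50 uM; DMSO baseline.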

[14] = target: rat Oxytocin Receptor (OXT), Oxtr (gene 25342) (UniProt P70536); assay: NVS_GPCR_rOXT: NovaScreen (NVS) G Protein-Coupled Receptor Assay for rat Oxytocin Receptor (OXT) (AID 2283330)
Procedure, shortened: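 Binding to rat uterine membrane receptor was followed by scintillation counting of filter-trapped radioligand after 1 h. A 25 uM duplicate single-point screen preceded concentration series with a top of 50 uM. Signal loss was analysed relative to DMSO.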

[15] = target: rat Glutamate, NMDA Agonist Site (GluNMDA), Grin1 (gene 24408) (UniProt P35439); assay: NVS_LGIC_rGluNMDA_Agonist: NovaScreen (NVS) Ligand-Gated Ion Channel Assay for rat Glutamate, NMDA Agonist Site (GluNMDA) (AID 2283327)
Procedure, shortened: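 Radioligand displacement at the agonist site on rat forebrain membrane preparations, read by filter scintillation after 1 h. Chemicals were first run at 25 uM in duplicate; those passing threshold were titrated to a 50 uM maximum.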

[16] = target: human Androgen Receptor (AR), AR (gene 367) (UniProt P10275); assay: NVS_NR_hAR: NovaScreen (NVS) Nuclear Receptor Binding Assay for human Androgen Receptor (AR) (AID 2283332)
Procedure, shortened: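 Actives from a duplicate 25 uM single-point screen went on to concentration series. Read-out after 20 h was scintillation counting of displaced radioligand in LnCAP extract, with DMSO as baseline.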

[17] = target: Glutamate receptor ionotropic, kainate 1 (Rattus norvegicus) (UniProt P22756); assay: NVS_IC_rKAR: NovaScreen (NVS) Ion Channel Assay for rat Kainic Acid Receptors (KAR) (AID 2283334; active = hit-call score of the fitted dose curve at least 0.9, where 1 is the maximum; inactive = score below 0.9)
Procedure, shortened: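 Rat forebrain membrane preparation incubated 1 h with radioligand and test chemical; bound signal read by filtration and scintillation. Single-concentration screen at 25 uM, then concentration series to 50 uM maximum.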

[18] = system: NCBI gene 24521; assay: NVS_IC_rKATPCh: NovaScreen (NVS) Ion Channel Assay for rat Potassium Channel, ATP-Sensitive (KATPCh) (AID 2283319)
Procedure, shortened: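 Primary duplicate screen at 25 uM, then singleton concentration series to 50 uM maximum, in a rat cortex membrane radioligand displacement assay. Binding measured by filtration and scintillation 2 h post-dose; DMSO baseline.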

[19] = target: Small conductance calcium-activated potassium channel protein 1 (Rattus norvegicus) (UniProt P70606); assay: NVS_IC_rKCaCh: NovaScreen (NVS) Ion Channel Assay for rat Potassium Channel, Ca2+ Act., VI (KCaCh) (AID 2283336)
Procedure, shortened: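 Filter-based scintillation counting of radioligand bound to rat forebrain membrane preparations, measured 1 h after compound addition. Primary screen used 25 uM in duplicate, with concentration-response follow-up; signal decrease relative to DMSO marks activity.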

Sequence of rat Neonicotinoid receptor (NNR), Chrna7 (gene 25302) (Q05941 whole entry, looked up): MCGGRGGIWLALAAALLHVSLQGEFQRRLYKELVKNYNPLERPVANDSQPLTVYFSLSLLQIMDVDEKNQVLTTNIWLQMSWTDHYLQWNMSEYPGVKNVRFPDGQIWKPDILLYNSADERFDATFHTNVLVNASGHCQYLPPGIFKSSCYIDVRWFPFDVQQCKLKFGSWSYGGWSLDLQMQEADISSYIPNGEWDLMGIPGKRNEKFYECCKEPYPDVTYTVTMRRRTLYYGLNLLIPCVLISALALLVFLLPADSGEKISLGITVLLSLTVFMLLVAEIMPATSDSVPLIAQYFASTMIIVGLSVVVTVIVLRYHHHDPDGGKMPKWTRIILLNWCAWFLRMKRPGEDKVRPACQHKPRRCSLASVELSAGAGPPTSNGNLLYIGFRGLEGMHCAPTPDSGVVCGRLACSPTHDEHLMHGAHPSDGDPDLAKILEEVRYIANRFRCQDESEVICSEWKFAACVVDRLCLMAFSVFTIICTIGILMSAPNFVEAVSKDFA
Sequence of Glutamate receptor ionotropic, kainate 1 (Rattus norvegicus) (P22756 whole entry, looked up): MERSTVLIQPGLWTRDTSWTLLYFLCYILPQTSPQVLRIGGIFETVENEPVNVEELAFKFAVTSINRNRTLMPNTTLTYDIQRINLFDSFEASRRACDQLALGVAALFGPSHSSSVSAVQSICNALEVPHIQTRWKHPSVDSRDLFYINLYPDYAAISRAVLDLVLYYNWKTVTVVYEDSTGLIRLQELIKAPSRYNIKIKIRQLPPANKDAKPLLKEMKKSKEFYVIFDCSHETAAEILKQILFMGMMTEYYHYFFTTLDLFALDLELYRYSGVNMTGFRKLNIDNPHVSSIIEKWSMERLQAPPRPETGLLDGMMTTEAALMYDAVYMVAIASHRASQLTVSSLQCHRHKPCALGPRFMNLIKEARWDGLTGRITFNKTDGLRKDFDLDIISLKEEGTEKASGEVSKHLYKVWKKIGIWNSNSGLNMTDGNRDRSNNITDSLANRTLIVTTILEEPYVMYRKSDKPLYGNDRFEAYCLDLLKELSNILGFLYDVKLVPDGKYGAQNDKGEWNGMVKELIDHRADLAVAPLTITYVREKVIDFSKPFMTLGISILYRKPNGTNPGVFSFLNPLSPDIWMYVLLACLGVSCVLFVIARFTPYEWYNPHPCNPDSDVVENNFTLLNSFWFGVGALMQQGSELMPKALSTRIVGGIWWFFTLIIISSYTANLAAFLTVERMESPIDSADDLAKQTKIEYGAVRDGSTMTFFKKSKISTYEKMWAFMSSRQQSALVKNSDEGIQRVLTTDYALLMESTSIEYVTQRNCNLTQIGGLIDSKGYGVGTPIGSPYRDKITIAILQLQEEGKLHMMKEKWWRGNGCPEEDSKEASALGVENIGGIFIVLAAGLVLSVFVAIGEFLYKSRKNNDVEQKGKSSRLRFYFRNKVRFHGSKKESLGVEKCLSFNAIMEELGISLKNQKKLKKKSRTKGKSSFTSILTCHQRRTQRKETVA
Sequence of bovine Gamma-Aminobutyric Acid Type A Receptor BDZ, alpha 5 site (GABARa5), GABRA5 (gene 523515) (Q08E50 whole entry, looked up): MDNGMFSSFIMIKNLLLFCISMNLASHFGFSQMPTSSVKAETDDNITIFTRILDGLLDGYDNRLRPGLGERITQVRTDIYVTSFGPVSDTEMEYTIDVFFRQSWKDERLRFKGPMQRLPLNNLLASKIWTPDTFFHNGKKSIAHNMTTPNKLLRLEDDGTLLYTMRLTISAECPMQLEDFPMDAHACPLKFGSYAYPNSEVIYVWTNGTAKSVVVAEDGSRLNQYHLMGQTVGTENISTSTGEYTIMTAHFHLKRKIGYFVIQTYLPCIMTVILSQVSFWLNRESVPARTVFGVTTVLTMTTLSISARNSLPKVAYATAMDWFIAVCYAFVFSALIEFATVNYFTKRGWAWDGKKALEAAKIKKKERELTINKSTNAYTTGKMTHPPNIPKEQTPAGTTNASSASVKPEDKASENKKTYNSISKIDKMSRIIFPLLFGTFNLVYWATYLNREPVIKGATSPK
Sequence of rat Peripheral-type Benzodiazepine Receptor (PBR), Tspo (gene 24230) (P16257 whole entry, looked up): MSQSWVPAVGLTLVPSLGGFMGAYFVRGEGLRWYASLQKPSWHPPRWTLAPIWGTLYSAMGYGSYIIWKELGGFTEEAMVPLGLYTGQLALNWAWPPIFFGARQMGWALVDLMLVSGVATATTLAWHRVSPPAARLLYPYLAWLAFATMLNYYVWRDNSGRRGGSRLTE
Sequence of Voltage-gated inwardly rectifying potassium channel KCNH2 (Homo sapiens) (Q12809 whole entry, looked up): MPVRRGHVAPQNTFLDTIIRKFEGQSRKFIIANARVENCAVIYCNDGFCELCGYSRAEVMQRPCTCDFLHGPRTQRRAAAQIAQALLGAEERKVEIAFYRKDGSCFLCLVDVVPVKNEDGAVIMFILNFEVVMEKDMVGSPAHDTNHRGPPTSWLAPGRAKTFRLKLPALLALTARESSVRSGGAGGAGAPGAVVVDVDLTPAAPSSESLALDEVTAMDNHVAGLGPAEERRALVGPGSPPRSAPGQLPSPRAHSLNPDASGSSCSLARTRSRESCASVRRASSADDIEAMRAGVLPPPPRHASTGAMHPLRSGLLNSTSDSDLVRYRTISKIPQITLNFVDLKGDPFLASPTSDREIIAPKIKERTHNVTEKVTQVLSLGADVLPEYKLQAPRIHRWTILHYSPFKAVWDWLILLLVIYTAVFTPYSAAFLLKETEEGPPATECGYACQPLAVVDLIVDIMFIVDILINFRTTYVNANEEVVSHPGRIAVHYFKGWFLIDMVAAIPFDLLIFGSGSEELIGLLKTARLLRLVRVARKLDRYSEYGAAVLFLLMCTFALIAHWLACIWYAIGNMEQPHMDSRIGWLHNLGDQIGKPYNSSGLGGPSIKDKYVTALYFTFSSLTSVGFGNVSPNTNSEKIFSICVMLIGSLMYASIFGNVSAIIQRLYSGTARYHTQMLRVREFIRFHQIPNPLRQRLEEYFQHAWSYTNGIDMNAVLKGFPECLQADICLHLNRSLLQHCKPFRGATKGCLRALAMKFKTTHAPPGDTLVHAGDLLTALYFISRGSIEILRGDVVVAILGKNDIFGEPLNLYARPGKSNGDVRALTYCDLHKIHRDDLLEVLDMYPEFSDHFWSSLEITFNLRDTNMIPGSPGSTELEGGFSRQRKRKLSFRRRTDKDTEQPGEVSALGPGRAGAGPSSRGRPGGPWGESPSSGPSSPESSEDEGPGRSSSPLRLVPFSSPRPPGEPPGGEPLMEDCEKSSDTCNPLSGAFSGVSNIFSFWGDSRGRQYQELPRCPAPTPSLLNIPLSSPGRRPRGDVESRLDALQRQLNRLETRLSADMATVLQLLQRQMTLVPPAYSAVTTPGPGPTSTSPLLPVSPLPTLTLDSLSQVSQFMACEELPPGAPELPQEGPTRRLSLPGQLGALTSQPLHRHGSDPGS
Sequence of bovine Gamma-Aminobutyric Acid Type A Receptor BDZ, alpha 1 site (GABARa1), GABRA1 (gene 780973) (P08219 whole entry, looked up): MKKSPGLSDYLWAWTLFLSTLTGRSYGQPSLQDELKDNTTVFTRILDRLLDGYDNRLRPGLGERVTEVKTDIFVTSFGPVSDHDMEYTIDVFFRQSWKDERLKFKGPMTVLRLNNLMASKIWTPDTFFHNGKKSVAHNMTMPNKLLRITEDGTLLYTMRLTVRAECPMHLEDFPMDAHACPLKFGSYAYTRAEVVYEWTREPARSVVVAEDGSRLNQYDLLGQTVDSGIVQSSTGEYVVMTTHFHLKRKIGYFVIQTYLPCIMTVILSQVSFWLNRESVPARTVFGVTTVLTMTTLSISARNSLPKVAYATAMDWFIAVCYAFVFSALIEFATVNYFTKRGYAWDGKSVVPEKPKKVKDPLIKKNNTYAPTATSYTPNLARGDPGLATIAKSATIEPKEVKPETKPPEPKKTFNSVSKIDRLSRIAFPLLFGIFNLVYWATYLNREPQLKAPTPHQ
Sequence of human Androgen Receptor (AR), AR (gene 367) (P10275 whole entry, looked up): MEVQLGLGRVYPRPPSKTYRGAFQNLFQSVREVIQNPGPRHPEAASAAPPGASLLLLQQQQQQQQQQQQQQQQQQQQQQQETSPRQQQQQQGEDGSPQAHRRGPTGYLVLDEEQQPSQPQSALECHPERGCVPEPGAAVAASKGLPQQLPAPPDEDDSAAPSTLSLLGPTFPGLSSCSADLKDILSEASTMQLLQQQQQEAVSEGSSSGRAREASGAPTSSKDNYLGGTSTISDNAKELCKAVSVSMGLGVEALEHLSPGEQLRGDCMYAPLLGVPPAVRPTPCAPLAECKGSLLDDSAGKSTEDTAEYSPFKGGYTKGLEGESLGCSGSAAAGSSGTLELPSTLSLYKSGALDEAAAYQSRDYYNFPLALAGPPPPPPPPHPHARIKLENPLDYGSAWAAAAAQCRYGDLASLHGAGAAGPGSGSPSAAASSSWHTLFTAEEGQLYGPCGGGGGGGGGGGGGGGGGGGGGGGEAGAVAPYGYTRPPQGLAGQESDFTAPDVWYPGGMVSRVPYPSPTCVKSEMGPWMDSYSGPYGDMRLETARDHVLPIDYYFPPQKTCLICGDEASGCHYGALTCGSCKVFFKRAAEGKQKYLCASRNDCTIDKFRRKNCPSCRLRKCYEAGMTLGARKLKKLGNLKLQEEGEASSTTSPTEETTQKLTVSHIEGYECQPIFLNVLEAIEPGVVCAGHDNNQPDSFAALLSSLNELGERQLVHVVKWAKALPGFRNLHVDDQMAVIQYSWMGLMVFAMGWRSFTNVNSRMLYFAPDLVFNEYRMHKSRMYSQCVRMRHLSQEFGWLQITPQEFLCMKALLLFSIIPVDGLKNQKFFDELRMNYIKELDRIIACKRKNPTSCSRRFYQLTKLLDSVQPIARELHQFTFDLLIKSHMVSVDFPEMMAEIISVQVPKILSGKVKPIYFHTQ
Sequence of human Peripheral-type Benzodiazepine Receptor (PBR), TSPO (gene 706) (P30536 whole entry, looked up): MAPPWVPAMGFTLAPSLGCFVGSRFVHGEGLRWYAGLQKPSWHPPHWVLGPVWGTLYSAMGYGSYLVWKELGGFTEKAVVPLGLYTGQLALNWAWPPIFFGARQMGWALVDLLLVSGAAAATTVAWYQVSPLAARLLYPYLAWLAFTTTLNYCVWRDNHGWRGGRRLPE

Cc1cc(C)nc(NC(=O)NS(=O)(=O)c2ccccc2C(=O)OC2COC2)n1
outcome [1]: inactive | outcome [2]: inactive

CCS(=O)(=O)c1cccnc1S(=O)(=O)NC(=O)Nc1nc(OC)cc(OC)n1
outcome [3]: inactive

CNC(=O)/C=C(\C)OP(=O)(OC)OC
outcome [4]: inactive

C[C@H]1[C@H](c2ccc(Cl)cc2)SC(=O)N1C(=O)NC1CCCCC1
outcome [5]: inactive

CCCN(CCOc1c(Cl)cc(Cl)cc1Cl)C(=O)n1ccnc1
AC50 [6]: 6.02 µM (active) | AC50 [7]: 14.8 µM (active) | outcome [8]: inactive | AC50 [9]: 14.3 µM (active) | outcome [3]: inactive | AC50 [10]: 2.59 µM (active) | AC50 [2]: 8.01 µM (active) | AC50 [11]: 53.9 nM (active)

COP(=O)(OC)OC=C(Cl)Cl
outcome [12]: inactive | outcome [10]: inactive

COP(=S)(OC)Oc1ccc([N+](=O)[O-])cc1
outcome [5]: inactive | outcome [13]: inactive | AC50 [10]: 19.5 µM (active) | AC50 [11]: 15700 nM (active)

CC(C)(C)C(O)/C(=C\c1ccc(Cl)cc1Cl)n1cncn1 (stereo not given)
outcome [12]: inactive | outcome [7]: inactive

CC(C)N(C(=O)COc1nnc(C(F)(F)F)s1)c1ccc(F)cc1
AC50 [13]: 14.2 µM (active) | AC50 [10]: 0.27 µM (active) | AC50 [11]: 24.8 nM (active)

N#Cc1c(Cl)c(Cl)c(Cl)c(C#N)c1Cl
outcome [12]: inactive | AC50 [10]: 9.01 µM (active)

O=[N+]([O-])/N=C1\NCCN1Cc1ccc(Cl)nc1
AC50 [5]: 10.9 µM (active) | outcome [10]: inactive | outcome [11]: inactive

O=C(Nc1ccccc1)Nc1cnns1
AC50 [4]: 7.77 µM (active) | outcome [1]: inactive | outcome [14]: inactive

O=C(NC(=O)c1c(F)cccc1F)Nc1ccc(OC(F)(F)C(F)OC(F)(F)F)c(Cl)c1 (stereo not given)
outcome [4]: inactive

COP(=S)(OC)Oc1ccc(SC)c(C)c1
outcome [5]: inactive | AC50 [10]: 17.4 µM (active) | AC50 [11]: 4640 nM (active)

Oc1ccc(Cl)cc1Cc1ccccc1
AC50 [6]: 7.33 µM (active) | outcome [6]: inactive | outcome [7]: inactive | AC50 [8]: 30.2 µM (active) [middle of 7 runs] | AC50 [9]: 10.9 µM (active) | outcome [9]: inactive | outcome [15]: inactive | AC50 [10]: 17.1 µM (active) [middle of 7 runs] | AC50 [16]: 7.84 µM (active) [middle of 6 runs] | outcome [17]: inactive | AC50 [11]: 11 µM (active) and 9.89 µM (active) and 8.7 µM (active) | outcome [11]: inactive

CC[C@H](C)[C@H]1O[C@]2(C=C[C@@H]1C)C[C@@H]1C[C@@H](C/C=C(\C)[C@@H](O[C@H]3C[C@H](OC)[C@@H](O[C@H]4C[C@H](OC)[C@@H](O)[C@H](C)O4)[C@H](C)O3)[C@@H](C)/C=C/C=C3\CO[C@@H]4[C@H](O)C(C)=C[C@@H](C(=O)O1)[C@]34O)O2 (tested in a mixture with another compound)
AC50 [8]: 4.89 µM (active) | AC50 [4]: 8.26 µM (active) | AC50 [10]: 0.363 µM (active) | outcome [11]: inactive

O=S(=O)(O)C(F)(F)C(F)(F)C(F)(F)C(F)(F)C(F)(F)C(F)(F)C(F)(F)C(F)(F)F
outcome [8]: inactive | outcome [9]: inactive | outcome [15]: inactive | outcome [11]: inactive

CCOC1Oc2ccc(OS(C)(=O)=O)cc2C1(C)C (stereo not given)
outcome [5]: inactive | outcome [18]: inactive

[2H]C1([2H])[n+]2ccccc2-c2cccc[n+]2C1([2H])[2H]
outcome [13]: inactive

Oc1cc(Cl)ccc1Oc1ccc(Cl)cc1Cl
AC50 [6]: 3.23 µM (active) and 12.1 µM (active) | outcome [7]: inactive | outcome [9]: inactive | outcome [10]: inactive | AC50 [11]: 5.64 µM (active) and 25.5 µM (active) and 9.13 µM (active) | outcome [11]: inactive

CC(C)(C)C(O)C(Oc1ccc(Cl)cc1)n1cncn1 (stereo not given)
AC50 [6]: 3.04 µM (active) and 27.7 µM (active) | outcome [10]: inactive | outcome [11]: inactive

CCC(C)Nc1c([N+](=O)[O-])cc(C(C)(C)C)cc1[N+](=O)[O-] (stereo not given)
outcome [15]: inactive

CCCN(CCC)c1c([N+](=O)[O-])cc(C(F)(F)F)cc1[N+](=O)[O-]
outcome [16]: inactive

CCOc1nc(NC)nc(NC(=O)NS(=O)(=O)c2ccccc2C(=O)OC)n1
outcome [16]: inactive

COc1cc(OC)nc(NC(=O)NS(=O)(=O)c2cc(NC=O)ccc2C(=O)N(C)C)n1
outcome [2]: inactive

ClC1C(Cl)C(Cl)C(Cl)C(Cl)C1Cl (stereo not given)
outcome [17]: inactive

O=C(O)COc1ccc(Cl)cc1Cl
outcome [17]: inactive

N#CN
outcome [19]: inactive
